Measured values from the supplement of paper PMC6411743.
± gives the standard deviation of the averaged measurements. About 6,200 targets were measured; listed, in parts, are those with the largest changes and a random draw of the rest.

Compound: Nc1ncnc2c1ncn2[C@@H]1O[C@H](COP(=O)(O)OP(=O)(O)NP(=O)(O)O)[C@@H](O)[C@H]1O [adenylyl imidodiphosphate]
Test: NP40-soluble protein abundance relative to vehicle (solubility fold change) (ratio); higher = more soluble protein in presence of AMP-PNP
How it was run: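 Crude Jurkat lysate, prepared by Dounce homogenisation, was exposed to eight concentrations from 0.1 to 10 mM for 10 min at room temperature and then 3 min at 37 °C. Solubilisation used 0.8% NP40 with benzonase for 60 min at 4 °C, followed by ultracentrifugation and TMT labelling of the supernatant for LC-MS/MS. After vsn normalisation of intensities, each value is the fold change against the detergent-processed vehicle within each replicate, across three independent experiments.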

Sequence of UniProt P29374 (P29374 whole entry): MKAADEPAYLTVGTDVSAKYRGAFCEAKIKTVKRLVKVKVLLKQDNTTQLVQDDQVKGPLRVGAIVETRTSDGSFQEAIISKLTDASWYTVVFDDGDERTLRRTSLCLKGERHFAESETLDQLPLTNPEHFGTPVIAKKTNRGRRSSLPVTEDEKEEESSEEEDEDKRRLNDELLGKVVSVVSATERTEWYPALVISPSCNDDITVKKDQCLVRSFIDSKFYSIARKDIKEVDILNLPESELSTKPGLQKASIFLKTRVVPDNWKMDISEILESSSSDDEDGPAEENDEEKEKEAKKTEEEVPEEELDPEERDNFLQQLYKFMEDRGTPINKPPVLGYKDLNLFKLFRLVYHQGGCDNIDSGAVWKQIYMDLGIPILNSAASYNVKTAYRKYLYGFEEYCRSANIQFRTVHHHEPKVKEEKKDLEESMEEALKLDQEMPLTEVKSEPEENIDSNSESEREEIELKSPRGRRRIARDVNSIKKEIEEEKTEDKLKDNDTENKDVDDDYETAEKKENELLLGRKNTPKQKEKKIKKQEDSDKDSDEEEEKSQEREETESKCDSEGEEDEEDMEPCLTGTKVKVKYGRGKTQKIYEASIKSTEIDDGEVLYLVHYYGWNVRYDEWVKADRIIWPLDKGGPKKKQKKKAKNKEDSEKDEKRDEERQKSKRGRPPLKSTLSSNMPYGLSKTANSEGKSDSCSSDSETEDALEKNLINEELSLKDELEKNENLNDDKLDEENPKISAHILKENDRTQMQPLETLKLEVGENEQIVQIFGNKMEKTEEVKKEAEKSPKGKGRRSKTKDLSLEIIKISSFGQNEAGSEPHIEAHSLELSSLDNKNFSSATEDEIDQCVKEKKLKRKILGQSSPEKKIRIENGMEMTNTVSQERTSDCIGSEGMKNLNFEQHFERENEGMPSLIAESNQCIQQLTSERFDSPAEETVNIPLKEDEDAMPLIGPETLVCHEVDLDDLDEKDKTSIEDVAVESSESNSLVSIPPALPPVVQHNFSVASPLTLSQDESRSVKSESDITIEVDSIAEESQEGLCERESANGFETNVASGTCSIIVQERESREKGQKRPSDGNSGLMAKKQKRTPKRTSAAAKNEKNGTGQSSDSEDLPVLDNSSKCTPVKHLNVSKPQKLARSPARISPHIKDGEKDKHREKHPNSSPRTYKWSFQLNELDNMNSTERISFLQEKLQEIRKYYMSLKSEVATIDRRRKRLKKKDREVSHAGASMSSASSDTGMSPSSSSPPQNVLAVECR
Sequence of UniProt P10619 (P10619 whole entry, one chain of several): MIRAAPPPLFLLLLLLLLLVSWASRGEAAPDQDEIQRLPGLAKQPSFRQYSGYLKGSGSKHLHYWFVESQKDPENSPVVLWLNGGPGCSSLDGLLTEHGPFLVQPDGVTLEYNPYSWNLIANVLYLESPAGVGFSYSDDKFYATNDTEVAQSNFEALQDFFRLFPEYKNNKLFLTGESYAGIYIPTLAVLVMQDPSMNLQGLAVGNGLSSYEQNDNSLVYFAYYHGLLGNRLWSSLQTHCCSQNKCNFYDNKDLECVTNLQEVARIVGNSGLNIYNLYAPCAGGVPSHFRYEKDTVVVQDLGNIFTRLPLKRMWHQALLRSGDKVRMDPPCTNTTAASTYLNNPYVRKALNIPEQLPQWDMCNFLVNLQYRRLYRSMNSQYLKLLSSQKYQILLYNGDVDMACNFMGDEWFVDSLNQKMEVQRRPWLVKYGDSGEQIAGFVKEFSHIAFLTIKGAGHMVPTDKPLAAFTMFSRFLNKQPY
Sequence of UniProt O95453 (O95453 whole entry): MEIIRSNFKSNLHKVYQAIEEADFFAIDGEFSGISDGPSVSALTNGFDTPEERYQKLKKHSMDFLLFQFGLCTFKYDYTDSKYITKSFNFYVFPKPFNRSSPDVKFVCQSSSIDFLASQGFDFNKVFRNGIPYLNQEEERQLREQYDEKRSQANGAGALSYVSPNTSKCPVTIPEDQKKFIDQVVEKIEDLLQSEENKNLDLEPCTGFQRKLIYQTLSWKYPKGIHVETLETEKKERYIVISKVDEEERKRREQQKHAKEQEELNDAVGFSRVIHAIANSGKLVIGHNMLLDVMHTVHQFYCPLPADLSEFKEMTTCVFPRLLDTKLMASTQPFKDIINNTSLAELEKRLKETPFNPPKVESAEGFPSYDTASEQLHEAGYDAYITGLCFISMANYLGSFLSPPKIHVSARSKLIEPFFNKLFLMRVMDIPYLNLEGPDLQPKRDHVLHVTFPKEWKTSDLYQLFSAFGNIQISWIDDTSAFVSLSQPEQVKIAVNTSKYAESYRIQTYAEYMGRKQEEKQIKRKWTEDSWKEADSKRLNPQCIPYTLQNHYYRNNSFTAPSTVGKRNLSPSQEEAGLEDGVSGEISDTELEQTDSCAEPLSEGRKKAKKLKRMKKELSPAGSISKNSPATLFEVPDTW
Sequence of UniProt P22087 (P22087 whole entry): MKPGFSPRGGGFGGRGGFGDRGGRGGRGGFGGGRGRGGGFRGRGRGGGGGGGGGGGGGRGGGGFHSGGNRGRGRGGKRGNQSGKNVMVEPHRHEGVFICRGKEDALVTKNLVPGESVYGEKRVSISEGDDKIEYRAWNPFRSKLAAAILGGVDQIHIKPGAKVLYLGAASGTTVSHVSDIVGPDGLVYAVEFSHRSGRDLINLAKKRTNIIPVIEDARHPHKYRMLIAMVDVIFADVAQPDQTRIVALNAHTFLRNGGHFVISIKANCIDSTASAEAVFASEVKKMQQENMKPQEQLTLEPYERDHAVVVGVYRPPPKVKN
Sequence of UniProt P63279 (P63279 whole entry): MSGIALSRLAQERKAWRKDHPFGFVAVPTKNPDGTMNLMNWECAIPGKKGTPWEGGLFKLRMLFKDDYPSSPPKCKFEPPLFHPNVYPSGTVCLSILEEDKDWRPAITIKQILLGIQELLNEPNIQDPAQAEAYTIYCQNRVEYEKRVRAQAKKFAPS
Sequence of UniProt P18433 (P18433 whole entry, looked up): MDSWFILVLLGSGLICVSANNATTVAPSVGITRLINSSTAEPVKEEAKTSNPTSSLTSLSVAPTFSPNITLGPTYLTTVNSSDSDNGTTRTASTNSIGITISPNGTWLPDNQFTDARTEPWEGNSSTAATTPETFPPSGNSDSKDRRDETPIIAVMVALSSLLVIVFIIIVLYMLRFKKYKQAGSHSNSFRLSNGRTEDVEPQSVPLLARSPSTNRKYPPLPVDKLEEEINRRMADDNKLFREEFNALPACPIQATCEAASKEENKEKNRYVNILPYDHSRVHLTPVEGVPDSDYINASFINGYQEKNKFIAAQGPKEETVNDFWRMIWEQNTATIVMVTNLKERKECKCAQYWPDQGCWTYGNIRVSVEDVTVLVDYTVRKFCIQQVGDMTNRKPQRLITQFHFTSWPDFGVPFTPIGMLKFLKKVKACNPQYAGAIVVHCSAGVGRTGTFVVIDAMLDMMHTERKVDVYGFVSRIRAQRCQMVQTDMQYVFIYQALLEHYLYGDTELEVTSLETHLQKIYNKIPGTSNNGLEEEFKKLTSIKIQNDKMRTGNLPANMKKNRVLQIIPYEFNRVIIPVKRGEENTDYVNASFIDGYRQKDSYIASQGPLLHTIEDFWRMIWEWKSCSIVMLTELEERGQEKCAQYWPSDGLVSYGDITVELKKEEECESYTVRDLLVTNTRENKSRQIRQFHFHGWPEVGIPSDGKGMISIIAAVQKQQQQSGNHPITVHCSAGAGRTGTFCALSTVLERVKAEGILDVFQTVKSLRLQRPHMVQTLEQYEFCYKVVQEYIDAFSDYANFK
Sequence of UniProt P23246 (P23246 whole entry): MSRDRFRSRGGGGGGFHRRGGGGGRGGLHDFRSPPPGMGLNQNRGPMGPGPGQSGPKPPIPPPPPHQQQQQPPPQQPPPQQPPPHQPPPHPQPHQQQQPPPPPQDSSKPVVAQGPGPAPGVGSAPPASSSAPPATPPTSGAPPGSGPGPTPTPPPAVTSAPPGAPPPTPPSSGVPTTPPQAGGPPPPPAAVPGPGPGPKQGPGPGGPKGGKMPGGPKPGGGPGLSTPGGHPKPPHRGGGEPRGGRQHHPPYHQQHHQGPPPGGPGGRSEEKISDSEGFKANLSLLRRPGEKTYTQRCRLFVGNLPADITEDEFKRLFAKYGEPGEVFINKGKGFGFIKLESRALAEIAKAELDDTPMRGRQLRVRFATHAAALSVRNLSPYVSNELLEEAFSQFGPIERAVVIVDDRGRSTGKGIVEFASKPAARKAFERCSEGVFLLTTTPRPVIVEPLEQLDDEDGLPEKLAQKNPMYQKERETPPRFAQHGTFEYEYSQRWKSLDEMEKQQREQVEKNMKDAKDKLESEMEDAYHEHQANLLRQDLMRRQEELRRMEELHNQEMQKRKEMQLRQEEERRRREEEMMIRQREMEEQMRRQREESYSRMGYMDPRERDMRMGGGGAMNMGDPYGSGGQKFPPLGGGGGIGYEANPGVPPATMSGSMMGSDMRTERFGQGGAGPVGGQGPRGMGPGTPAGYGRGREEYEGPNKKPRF
Sequence of UniProt P04049 (P04049 whole entry): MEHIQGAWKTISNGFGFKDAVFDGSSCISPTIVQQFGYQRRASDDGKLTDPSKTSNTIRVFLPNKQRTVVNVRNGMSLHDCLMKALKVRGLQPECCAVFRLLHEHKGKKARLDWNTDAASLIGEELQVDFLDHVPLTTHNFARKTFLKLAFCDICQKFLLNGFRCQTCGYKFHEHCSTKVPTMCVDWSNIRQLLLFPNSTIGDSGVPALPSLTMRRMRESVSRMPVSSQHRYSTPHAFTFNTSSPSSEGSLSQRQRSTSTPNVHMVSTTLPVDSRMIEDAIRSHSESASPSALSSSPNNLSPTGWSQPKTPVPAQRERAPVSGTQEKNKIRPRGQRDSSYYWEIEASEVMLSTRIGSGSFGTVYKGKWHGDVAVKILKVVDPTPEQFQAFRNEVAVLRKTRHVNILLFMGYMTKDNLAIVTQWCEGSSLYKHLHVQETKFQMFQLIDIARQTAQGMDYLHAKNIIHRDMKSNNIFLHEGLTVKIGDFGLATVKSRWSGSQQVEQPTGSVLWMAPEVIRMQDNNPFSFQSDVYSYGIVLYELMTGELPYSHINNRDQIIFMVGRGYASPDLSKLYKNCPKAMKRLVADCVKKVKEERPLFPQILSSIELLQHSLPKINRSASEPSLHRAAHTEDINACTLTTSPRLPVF

Target	NP40-soluble protein abundance (concentration: 1mM)	NP40-soluble protein abundance (concentration: 2mM)	NP40-soluble protein abundance (concentration: 4mM)	NP40-soluble protein abundance (concentration: 6mM)	NP40-soluble protein abundance (concentration: 8mM)	NP40-soluble protein abundance (concentration: 10mM)
UniProt P10619|P10619-2|X6R5C5|X6R8A1	0.979 ± 0.018	0.987 ± 0.086	0.984 ± 0.044	1.05 ± 0.11	1.06 ± 0.083	1.07 ± 0.13
UniProt O75475|V9GYT7	1.08 ± 0.028	1.21 ± 0.042	1.24 ± 0.056	1.34 ± 0.057	1.34 ± 0.024	1.37 ± 0.023
FOXK1 (UniProt P85037)	0.999 ± 0.044	1.06 ± 0.086	1.01 ± 0.014	0.987 ± 0.015	0.9378 ± 0.0057	1.01 ± 0.02
ALDH4A1 (UniProt P30038)	0.99 ± 0.028	1.02 ± 0.016	0.977 ± 0.033	0.975 ± 0.023	0.938 ± 0.013	0.954 ± 0.02
UniProt P13807|P13807-2	0.947 ± 0.11	0.922 ± 0.065	0.895 ± 0.096	0.867 ± 0.14	0.876 ± 0.098	0.863 ± 0.16
CCNA2 (UniProt P20248)	1.03 ± 0.042	1.07 ± 0.057	1.01 ± 0.033	1.01 ± 0.028	0.975 ± 0.014	1.04 ± 0.071
UniProt O95453|O95453-2|O95453-3	1.02 ± 0.018	0.975 ± 0.042	0.9979 ± 0.0039	0.991 ± 0.026	0.997 ± 0.016	0.968 ± 0.013
THOP1 (UniProt P52888)	0.938 ± 0.036	0.884 ± 0.095	0.924 ± 0.021	0.944 ± 0.034	0.942 ± 0.041	0.921 ± 0.028
ARID4A (UniProt P29374)	1.06 ± 0.053	1.07 ± 0.039	1.07 ± 0.036	1.03 ± 0.031	1.01 ± 0.032	1.07 ± 0.033
UniProt P42285	1.006 ± 0.0056	0.982 ± 0.062	1.07 ± 0.033	1.1 ± 0.036	1.14 ± 0.068	1.13 ± 0.089
CLPX (UniProt O76031)	0.957 ± 0.062	0.969 ± 0.062	0.955 ± 0.074	0.909 ± 0.08	0.886 ± 0.074	0.923 ± 0.078
VPS26A (UniProt O75436)	0.946 ± 0.045	0.861 ± 0.062	0.895 ± 0.019	0.872 ± 0.032	0.931 ± 0.046	0.829 ± 0.02
UniProt P17096|P17096-2	1.01 ± 0.076	1.19 ± 0.19	1.12 ± 0.047	1.29 ± 0.057	1.31 ± 0.088	1.74 ± 0.29
UniProt P04049|P04049-2	1.03 ± 0.023	1.06 ± 0.037	1.07 ± 0.04	1.05 ± 0.036	1.06 ± 0.033	1.05 ± 0.032
NUDT2 (UniProt P50583)	0.9311 ± 0.0079	0.909 ± 0.027	1.56 ± 0.26	1.22 ± 0.17	1.49 ± 0.23	1.14 ± 0.14
UniProt P09651-2|P09651	1.04 ± 0.11	1.09 ± 0.075	1.09 ± 0.11	1.14 ± 0.15	1.18 ± 0.15	1.25 ± 0.18
UniProt P16383|P16383-2	1.05 ± 0.038	1.09 ± 0.044	1.101 ± 0.0092	1.08 ± 0.03	1.07 ± 0.033	1.097 ± 0.0024
UniProt P60228	1.04 ± 0.073	1.04 ± 0.077	1.1 ± 0.11	1.18 ± 0.12	1.24 ± 0.12	1.33 ± 0.2
ARG2 (UniProt P78540)	0.983 ± 0.026	1.02 ± 0.033	1.02 ± 0.033	1.01 ± 0.027	0.997 ± 0.019	0.985 ± 0.038
UniProt Q01082|Q01082-3	1.05 ± 0.028	1.08 ± 0.035	1.05 ± 0.019	1.08 ± 0.06	1.05 ± 0.032	1.09 ± 0.056
POLR3D (UniProt P05423)	0.982 ± 0.017	1.01 ± 0.02	0.993 ± 0.035	0.961 ± 0.041	0.971 ± 0.037	0.998 ± 0.065

Target	NP40-soluble protein abundance (concentration: 1mM)	NP40-soluble protein abundance (concentration: 2mM)	NP40-soluble protein abundance (concentration: 4mM)	NP40-soluble protein abundance (concentration: 6mM)	NP40-soluble protein abundance (concentration: 8mM)	NP40-soluble protein abundance (concentration: 10mM)
UniProt P28331|P28331-2	0.972 ± 0.037	0.935 ± 0.081	0.954 ± 0.059	0.949 ± 0.055	0.938 ± 0.037	0.942 ± 0.086
UniProt P54619|P54619-3|P54619-2	0.993 ± 0.015	0.871 ± 0.092	0.964 ± 0.035	0.943 ± 0.025	1.01 ± 0.02	0.905 ± 0.045
SSRP1 (UniProt Q08945)	1.05 ± 0.053	1.07 ± 0.03	1.13 ± 0.045	1.35 ± 0.055	1.47 ± 0.058	1.73 ± 0.1
UniProt P23771|P23771-2	0.959 ± 0.029	0.99 ± 0.043	0.9254 ± 0.0013	0.895 ± 0.0095	0.908 ± 0.012	0.908 ± 0.022
FDFT1 (UniProt P37268)	0.993 ± 0.038	0.952 ± 0.027	0.991 ± 0.024	1.03 ± 0.1	1.05 ± 0.057	1.01 ± 0.078
SFPQ (UniProt P23246)	1.15 ± 0.054	1.25 ± 0.076	1.41 ± 0.12	1.68 ± 0.26	1.75 ± 0.28	2.02 ± 0.41
UniProt P05771|P05771-2	1.05 ± 0.019	1.03 ± 0.016	1.04 ± 0.029	1.04 ± 0.012	1.05 ± 0.017	1.04 ± 0.03
UniProt P63279	0.993 ± 0.076	1.01 ± 0.076	1.01 ± 0.1	1.04 ± 0.12	1.12 ± 0.07	1.07 ± 0.066
UniProt O95782|O95782-2	0.994 ± 0.03	0.953 ± 0.058	1.07 ± 0.046	1.09 ± 0.044	1.13 ± 0.021	1.13 ± 0.056
UniProt P53384|P53384-2	0.979 ± 0.025	0.969 ± 0.057	1 ± 0.031	0.982 ± 0.022	0.97 ± 0.014	0.96 ± 0.063
UniProt O94804	1.03 ± 0.017	1.04 ± 0.031	1.01 ± 0.027	0.987 ± 0.029	0.96 ± 0.012	0.991 ± 0.048
UniProt P49588|P49588-2	1.01 ± 0.013	0.976 ± 0.05	0.967 ± 0.041	0.979 ± 0.013	0.954 ± 0.03	0.952 ± 0.05
UniProt P49750-3|P49750-4	1.07 ± 0.027	1.17 ± 0.077	1.17 ± 0.015	1.23 ± 0.065	1.25 ± 0.07	1.35 ± 0.085
UniProt P18433|P18433-2|P18433-3|P18433-4	1.029 ± 0.0089	1.03 ± 0.027	1.03 ± 0.032	0.987 ± 0.023	1.02 ± 0.018	1.03 ± 0.036
WDHD1 (UniProt O75717)	1.01 ± 0.021	0.996 ± 0.012	0.99 ± 0.015	0.963 ± 0.036	0.953 ± 0.016	0.937 ± 0.014
GRB2 (UniProt P62993)	0.985 ± 0.035	0.943 ± 0.046	0.946 ± 0.023	0.972 ± 0.01	0.944 ± 0.037	0.918 ± 0.024
FXR2 (UniProt P51116)	1.07 ± 0.022	1.1 ± 0.023	1.2 ± 0.025	1.24 ± 0.076	1.33 ± 0.051	1.39 ± 0.12
NAA20 (UniProt P61599)	0.999 ± 0.039	0.9558 ± 0.0052	0.991 ± 0.022	0.973 ± 0.01	1.026 ± 0.0096	0.9551 ± 0.001
UniProt O75822|O75822-2	0.876 ± 0.042	0.941 ± 0.07	0.858 ± 0.031	0.949 ± 0.026	0.957 ± 0.029	0.99 ± 0.015
HIST1H1B (UniProt P16401)	1.052 ± 0.0074	1.18 ± 0.18	1.15 ± 0.11	1.27 ± 0.22	1.32 ± 0.21	1.59 ± 0.19
FBL (UniProt P22087)	1.02 ± 0.046	1.027 ± 0.003	1.1 ± 0.051	1.22 ± 0.092	1.37 ± 0.12	1.48 ± 0.25
